# An excerpt weighted towards active compounds, which were near 11% of everything screened.
# USP28 inh = human USP28 deubiquitinase inhibition. Q96RU2. purified USP28, Ub-rhodamine cleavage fluorescence, 30 min. inhibition, % at 25 µM. 3% of 47,000 active. AID 1645857
# USP17 inh = inhibitors of human USP17 deubiquitinase; 6.5% of 47,000 active; inhibition, % at 50 µM; purified USP17, Ub-rhodamine cleavage fluorescence, 3 h
# Target sequence (A8MUK1 whole entry, looked up): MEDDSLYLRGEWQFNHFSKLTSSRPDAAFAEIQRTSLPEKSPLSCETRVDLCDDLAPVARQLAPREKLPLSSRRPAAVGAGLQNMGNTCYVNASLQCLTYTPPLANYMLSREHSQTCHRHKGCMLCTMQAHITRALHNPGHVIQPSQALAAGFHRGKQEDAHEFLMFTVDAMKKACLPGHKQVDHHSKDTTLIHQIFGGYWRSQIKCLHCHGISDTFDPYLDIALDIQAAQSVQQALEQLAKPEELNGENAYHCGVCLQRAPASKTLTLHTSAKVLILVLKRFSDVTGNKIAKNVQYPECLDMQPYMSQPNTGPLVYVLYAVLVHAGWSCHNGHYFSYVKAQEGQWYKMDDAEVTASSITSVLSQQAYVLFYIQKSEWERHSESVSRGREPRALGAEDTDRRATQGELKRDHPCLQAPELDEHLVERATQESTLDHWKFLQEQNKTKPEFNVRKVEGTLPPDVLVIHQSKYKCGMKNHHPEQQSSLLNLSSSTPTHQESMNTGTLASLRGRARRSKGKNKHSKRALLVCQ
# USP30 block = inhibitors of human USP30 deubiquitinase. Q70CQ3. purified USP30, Ub-rhodamine cleavage fluorescence. inhibition, % at 25 µM. 5.3% of 47,000 active. AID 1645860
# Numbers without * were called inactive; x = no result shown. No stated cut-off is given here; in the data, active means inhibition above about 30%; inactive means the rest.
SMILES,USP28 inh,USP17 inh,USP30 block
Cc1ccc(C(=O)N2CCC(Nc3ncnc4c3CCC4)C2)s1 (centres undefined),1.3,0.6,5.7
O=C(NCc1ccccc1)c1ccc2c(=O)n(-c3ccccc3)c(=O)[nH]c2c1,16.9,66.2*,21.4
COc1ccc(-c2cc(C(=O)OCC(=O)Nc3cc(C)on3)c3ccccc3n2)cc1OC,-61.6,30.3*,-222.4
Cc1ccc(N2CCCn3c2nc2c3c(=O)n(CCc3ccccc3)c(=O)n2C)cc1,7.6,11.4,31.1*
O=C(Cn1cnc2sccc2c1=O)N1CCc2ccccc21,18.8,26.9,-25.6
CC(C)Cc1nc2oc3c(N(C)CCO)ncnc3c2c2c1CCC2,40.5*,-1.8,90.8*
CNC(=O)C1(C)CN(C(=O)c2ccc3ccccc3n2)CCO1 (centres undefined),9.2,4.7,-18.6
COc1cccc(NC(=O)[C@H](CCSC)NC(=O)[C@@H]2Cc3ccccc3CN2)c1,-52.9,-61.2,-195.6
CCc1noc(-c2c(C)cc(C)n2CC(=O)NCc2ccc(Cl)cc2)n1,10.4,11.8,39.4*
COc1cccc(N2CC(C(=O)NCCNC(=O)C3CC3)CC2=O)c1 (centres undefined),-1.2,11.8,9.8
O=C(c1cccc2c1C(=O)N(C1CCCCC1)C2)N1CCN(c2ccccn2)CC1,-8.4,-22.8,-45.6
Cc1ccc(Cn2nnc(C(=O)NCc3ccco3)c2-n2cccc2)cc1,57.5*,20.5,-30.9
Cc1ccc(OCC(=O)Nc2onc3c2CCCC3)cc1,4.8,-11.0,5.3
Fc1ccc(-c2cc(C(F)(F)F)nc(-n3nnc4ccccc43)n2)cc1,9.8,15.5,10.6
CC1(C(=O)NC2CCCCCC2)Cc2ccccc2C(=O)N1CCN1CCCCCC1 (centres undefined),-24.4,0.1,-137.5
COc1cc([C@@H]2c3cc4c(cc3[C@H](O)[C@H]3COC(=O)[C@@H]23)OCO4)cc(OC)c1OC,34.8*,62.8*,70.5*
Cc1ccc(C(=O)NCCc2nnc3ccc(SCC(=O)NCc4ccc(F)cc4)nn23)cc1,10.8,16.6,29.5
CC(C)c1cc(C(=O)Nc2ccc(Oc3ccccc3)cc2)nn1C1CCS(=O)(=O)C1 (centres undefined),21.3,5.6,6.9
CCc1nc(Sc2ccc3ccccc3c2)c2oc3ccccc3c2n1,4.8,51.3*,51.8*
CCCCNC(=O)C1CCN(c2ccc(N3CCCCC3)nn2)CC1,15.0,8.5,28.1
CCc1cc2c(=O)n(Cc3ccco3)c(SCC(=O)Nc3ccccc3O)nc2s1,13.3,x,43.7*
CNC(=O)[C@@H]1C[C@@H]2CN(C(=O)Nc3ccc(F)cc3)CCN2[C@@]12C(=O)Nc1ccccc12,8.5,2.5,13.4
CCc1ccc(NC(=O)Cn2c(C)nc3c(-c4ccncc4)nsc3c2=O)cc1,-21.1,-4.8,-116.7
COc1ccc(N2CCCS2(=O)=O)cc1NS(=O)(=O)c1ccccc1,4.4,0.8,-0.7
COc1ccc(CCNC(=O)Cn2c(=O)c3sccc3n(Cc3cc(=O)n4ccccc4n3)c2=O)cc1OC,0.0,11.3,23.6
SMILES,USP28 inh,USP17 inh,USP30 block
Cc1sc2ncnc(Oc3ccc4c(c3)OCO4)c2c1C,-13.8,-16.1,-109.2
CCN1CCN(c2ncc(-c3cc(=O)[nH]c(Nc4nc(C)c5cc(C)ccc5n4)n3)c(C)n2)CC1,9.8,11.5,16.7
Cc1nc(=O)c2ccccc2n1C1=CCN(C(=O)C2(c3ccccc3)CC2)CC1,-2.4,-0.1,3.1
COc1cccc(N2CC(C)Cn3c2nc2c3c(=O)n(CC(=O)OCc3ccccc3)c(=O)n2C)c1 (centres undefined),20.5,2.2,38.5*
CN(C)c1ccc(/C=N/NC(=O)c2ccc(Cl)cc2)cc1,-1.9,88.2*,23.3
CN(c1cccc(Cl)c1)S(=O)(=O)c1cccc(C(=O)OCC(=O)N(Cc2ccccc2)C(C)(C)C)c1,5.3,0.0,6.0
O=S1(=O)NC(C2CCN(Cc3ccco3)CC2)Nc2ccccc21 (centres undefined),7.8,5.2,-0.8
Fc1ccccc1N1CCN(c2ncc3c(n2)CCN(Cc2ccccn2)C3)CC1,5.7,50.6*,17.2
CN1C(=O)N[C@@H](c2ccc(C(=O)O)cc2)[C@@H]2CCCO[C@@H]21,0.0,4.1,-4.6
O=C(NCCc1nc2ccccc2n1Cc1ccccc1F)c1ccco1,-1.8,0.6,0.4
CC(C)c1cc(Nc2cccc(F)c2)n2nc(-c3cccnc3)nc2n1,6.1,34.3*,53.1*
CN(C)CCNC(=O)c1nc2c(s1)CCCN2C(=O)C1CC1,-12.8,-10.1,-19.9
O=C(Cc1cccs1)NCc1ccc2[nH]c3c(c2c1)CCCC3,-36.4,-19.1,-190.3
CCc1nc(SCC(=O)NCCc2ccc(OC)c(OC)c2)c2oc3ccccc3c2n1,7.8,-7.4,21.4
Cc1ccc(F)cc1S(=O)(=O)N1CCC2(CC1)CC2c1nc(-c2cccnc2)no1 (centres undefined),-3.6,-12.2,-8.8
Cc1cnc(-c2nnc(C3CCCCN3C(=O)c3ccccc3F)o2)cn1 (centres undefined),0.0,0.9,-0.1
CC1CS(=O)(=O)N(c2ccc(C(=O)NCc3ccc(Cl)cc3)cc2)C1=O (centres undefined),13.9,15.7,26.1
CCOC(=O)c1cnn(-c2nc(-c3ccccc3)c(S(=O)(=O)c3ccc(Cl)cc3)s2)c1C(F)(F)F,1.7,14.0,19.8
O=C(Nc1ccc(-c2cn3ccccc3n2)cc1)C1C=C2C=C(Br)C=CC2OC1=O (centres undefined),51.5*,25.0,49.1*
COCCCn1c(C(=O)Nc2ccc(OC)cc2)cc2c(=O)n3ccccc3nc21,-15.8,0.8,-7.6
COc1ccc(C(=O)Nc2cnc(N3CCCCC3)nc2)cc1,38.3*,-12.6,-30.5
CCc1ccc(NC(=O)Cc2nnc(-c3ccc4ncccc4c3)o2)cc1,21.2,62.6*,43.2*
COc1ccc(-c2ccc3nnc(SCC(=O)NCC4CCCO4)n3n2)cc1 (centres undefined),4.4,x,22.4
Cc1ccc(-n2nc(C(=O)Nc3cccnc3)c3ncn(C)c(=O)c32)cc1,15.7,26.9,17.3
COc1ccc(CN(Cc2cc3cc4c(cc3[nH]c2=O)OCCO4)C(=O)Nc2ccccc2Cl)cc1,-23.0,17.3,-33.2
SMILES,USP28 inh,USP17 inh,USP30 block
Cn1nccc1C(=O)N1CC[C@]2(C)[C@H]1CCCCC(=O)N2Cc1ccc(C(F)(F)F)cc1,-12.3,-11.4,-13.6
O=C(COc1ccc2ccccc2c1)NCc1nnnn1-c1ccc(F)c(F)c1,1.9,47.6*,9.5
COc1ccc(-c2nnn(Cc3ccc(-c4ccccc4)cc3)n2)cc1OC,-3.8,4.2,1.4
Cc1ccc(C)c(S(=O)(=O)N2CC(c3nc4ccccc4[nH]3)C2)c1,10.1,-0.8,4.3
O=[N+]([O-])CCc1ccc(O)c(O)c1,5.1,-33.0,-68.0
COCCCn1c(C(=O)NCCC(C)C)cc2c(=O)n3ccccc3nc21,21.0,32.2*,34.2*
O=C(C1CCOC1)N1CCC2(CC1)CN(c1ncccn1)c1ccccc12 (centres undefined),-9.3,-11.7,-10.3
Cc1ccc(-c2ccc(-n3nc(C)c(S(=O)(=O)N4CCOCC4)c3C)nn2)cc1,-1.3,2.0,3.6
O=C(NC1CCCCC1)c1cc2c(cn1)[nH]c1ccccc12,59.3*,-38.5,-35.7
Cc1ccc(S(=O)(=O)N2CCC(C(=O)Nc3nnc(C)o3)CC2)c(C)c1,11.5,-2.8,37.4*
COc1ccc(C(=O)NC(Cc2ccccc2)c2nc3ccccc3[nH]2)c(OC)c1 (centres undefined),28.3,70.6*,0.8

# Bioassay records deposited in PubChem BioAssay by Buhrlage Lab, Dana-Farber Cancer Institute and Novartis Institutes for BioMedical Research (Cambridge, Mass).
